# Source: PubChem BioAssay
# For some assays here: Potency and affinity values are given separately. Inconclusive results are not listed. Activity calls are given as the source filed them.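 Rule for the calls, unless noted: active = fitted dose curve reaches 40% lysis signal rise at or below the highest valid concentration tested for that sample; inconclusive = flat fit between 30% and 70%, or poor curve fit; inactive = signal falls, stays flat within 30%, or no crossing.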
# Legend:
# [1] = fungal growth arrest, C. neoformans – Alamar Blue, cherry-picks, dose response (AID 686998;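 active = falling signal with fitted half-maximal potency no higher than twice the top valid tested dose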); conditions: Cryptococcus neoformans growth, 24 h; series mostly up to 35 µM
# [2] = C. neoformans lysis by adenylate kinase leakage – AK release luminescence, cherry-picks, dose response (AID 687000); conditions: 4 h, 100% = twice the neutral-control signal; series mostly up to 15 µM;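 note: luminescent detection of adenylate kinase leaking from lysed yeast; 0% = median neutral control signal and 100% = double that signal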
# [3] = viability loss in HepG2 hepatoma cells – cell-based, cherry-picks, set 2, cytotoxicity control, dose response (AID 687002;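 active = a dose-response fit showing signal loss, with half-maximal concentration no higher than twice the top tested dose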); conditions: ATP luminescence (CellTiter-Glo), 48 h; series mostly up to 26 µM
# [4] = small molecules captured by biotinylated probe aFSTL3 – biochemical, small-molecule microarray, fluorescence 635/667, stem cell growth factor project, primary screen (AID 1064); conditions: higher = more signal;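 note: measures binding of the biotinylated anti-FSTL3 antibody to printed compounds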
# [5] = binders from COS7 lysate, DM2A8 probe, primary screen, torsin A project, cell lysate, small-molecule microarray, fluorescence 635/667 (AID 1065); conditions: higher = more signal, COS7 lysate expressing mutant human TOR1A
# [6] = small molecules captured by biotinylated probe aFGF2 – biochemical, small-molecule microarray, fluorescence 635/667, stem cell growth factor project, primary screen (AID 1067); conditions: higher = more signal;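 note: measures binding of biotinylated aFGF2 protein to printed compounds on slides; z-score merges feature fluorescence and signal-to-noise across triplicate slides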
# [7] = small molecules captured by biotinylated probe aFGF10 – biochemical, small-molecule microarray, fluorescence 635/667, stem cell growth factor project, primary screen (AID 1071); conditions: higher = more signal;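 note: score merges 667 nm spot intensity and signal to noise from triplicate slides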
# [8] = target: Neurogenic locus notch homolog protein 2 (Homo sapiens) (UniProt Q04721); assay: small molecules binding Notch2 protein – biochemical, small-molecule microarray, 635 nm fluorescence, stem cell growth factors, primary screen (AID 1073); conditions: higher = more signal
# [9] = target: Pro-neuregulin-1, membrane-bound isoform (Homo sapiens) (UniProt Q02297); assay: small molecules binding neuregulin-1 protein – biochemical, small-molecule microarray, fluorescence 635/667, psychiatric disease protein project, primary screen (AID 1075); conditions: NRG1 binding, 635 nm fluorescence, higher = more signal;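 note: score combines 667 nm spot fluorescence with signal to noise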
# [10] = test system: Neuregulin-1 EGF-like domain; assay: small molecules binding NRG1 EGF domain – biochemical, small-molecule microarray, 635 nm fluorescence, primary screen (AID 1081); conditions: higher = more signal;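 note: binding of the protein to compounds printed on small-molecule microarray slides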
# [11] = FRG1 expression reporter modulators in myotubes – cell-based, C2C12 myotubes, firefly/Renilla luciferase, luminescence, FRG1 inhibition for FSHD, primary screen (AID 1084); conditions: FRG1 promoter luciferase, higher = more signal, called active from +8 up or from −8 down
# [12] = small molecules captured by biotinylated probe aFST – biochemical, small-molecule microarray, fluorescence 635/667, stem cell growth factor project, primary screen (AID 1086); conditions: higher = more signal;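 note: score merges 667 nm fluorescence with signal-to-noise of each printed compound spot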
# [13] = binders of probe aHhip on microarray, primary screen, stem cell growth factor project, biochemical, small-molecule microarray, fluorescence 635/667 (AID 1087); conditions: higher = more signal;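 note: score merges spot fluorescence at 667nm with spot signal to noise ratio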
# [14] = test system: PRMT1 (protein arginine N-methyltransferase 1); assay: small molecules binding arginine methyltransferase PRMT1 – biochemical, small-molecule microarray, 635 nm fluorescence, primary screen (AID 1088); conditions: higher = more signal;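 note: binding of Prmt1 protein to compounds spotted on small-molecule microarray slides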
# [15] = growth effects on S. cerevisiae YJM789 – YJM789 clinical isolate, OD600, 24 h, basal, primary screen (AID 1089); conditions: higher = more signal, called active from +8 up or from −8 down;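 note: growth of clinical yeast isolate S. cerevisiae YJM 789 seeded 1000 cells per well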
# [16] = S. pombe growth modifiers, basal conditions – strain 972, OD600, 24 h, no modulator, primary screen (AID 1090);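 note: basal condition with compound alone and no growth modifier present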; conditions: S. pombe 972 growth, higher = more signal, called active from +8 up or from −8 down
# [17] = budding yeast growth modifiers under rapamycin – strain BY4716, OD600, 96 h, primary screen (AID 1091); conditions: S. cerevisiae BY4716 + rapamycin, higher = more signal, called active from +8 up or from −8 down
# [18] = target: Torsin-1A-interacting protein 2 (Homo sapiens) (UniProt Q8NFQ8); assay: small molecules binding lysate-expressed LULL1 – cell lysate, human LULL1 lysate, 635/667 nm fluorescence, primary screen (AID 1092); conditions: small-molecule microarray, hLULL1 lysate binding, 635 nm fluorescence; higher = more signal;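 note: probe is lysate of COS7 cells overexpressing human LULL1; score merges per-feature 667 nm fluorescence with signal-to-noise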
# [19] = optical density change of DRC41 E. coli – strain DRC41, OD650, 24 h, E. coli filamentation project, primary screen (AID 1093);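 note: MC1000 strain lacking acrAB efflux and sulA so SOS filamentation is blocked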; conditions: E. coli DRC41 growth, higher = more signal, called active from +8 up or from −8 down
# [20] = probe aLefty2 binding to arrayed compounds – biochemical, biotinylated probe, 635/667 nm fluorescence, primary screen (AID 1094); conditions: small-molecule microarray, higher = more signal;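 note: score merges spot fluorescence near 667 nm with spot signal-to-noise ratio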
# Pro-neuregulin-1, membrane-bound isoform (Homo sapiens), sequence (Q02297 whole entry, looked up, the tested form may be a part, canonical isoform): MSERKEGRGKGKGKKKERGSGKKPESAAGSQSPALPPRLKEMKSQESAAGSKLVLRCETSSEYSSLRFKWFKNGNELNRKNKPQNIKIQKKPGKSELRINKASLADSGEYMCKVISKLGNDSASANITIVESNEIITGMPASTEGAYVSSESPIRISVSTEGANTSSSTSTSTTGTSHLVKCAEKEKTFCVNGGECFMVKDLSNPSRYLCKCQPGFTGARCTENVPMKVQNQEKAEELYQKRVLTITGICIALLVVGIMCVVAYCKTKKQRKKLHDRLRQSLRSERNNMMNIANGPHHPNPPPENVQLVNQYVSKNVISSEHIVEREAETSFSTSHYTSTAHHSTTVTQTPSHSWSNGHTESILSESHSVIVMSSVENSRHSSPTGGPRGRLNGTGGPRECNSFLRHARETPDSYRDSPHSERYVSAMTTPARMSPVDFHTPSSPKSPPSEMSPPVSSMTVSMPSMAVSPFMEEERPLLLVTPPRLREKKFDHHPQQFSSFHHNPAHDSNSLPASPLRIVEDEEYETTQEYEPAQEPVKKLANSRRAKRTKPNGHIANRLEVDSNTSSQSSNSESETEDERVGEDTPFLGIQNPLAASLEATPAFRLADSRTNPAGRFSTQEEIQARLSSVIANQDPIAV
# Torsin-1A-interacting protein 2 (Homo sapiens), sequence (Q8NFQ8 whole entry, looked up): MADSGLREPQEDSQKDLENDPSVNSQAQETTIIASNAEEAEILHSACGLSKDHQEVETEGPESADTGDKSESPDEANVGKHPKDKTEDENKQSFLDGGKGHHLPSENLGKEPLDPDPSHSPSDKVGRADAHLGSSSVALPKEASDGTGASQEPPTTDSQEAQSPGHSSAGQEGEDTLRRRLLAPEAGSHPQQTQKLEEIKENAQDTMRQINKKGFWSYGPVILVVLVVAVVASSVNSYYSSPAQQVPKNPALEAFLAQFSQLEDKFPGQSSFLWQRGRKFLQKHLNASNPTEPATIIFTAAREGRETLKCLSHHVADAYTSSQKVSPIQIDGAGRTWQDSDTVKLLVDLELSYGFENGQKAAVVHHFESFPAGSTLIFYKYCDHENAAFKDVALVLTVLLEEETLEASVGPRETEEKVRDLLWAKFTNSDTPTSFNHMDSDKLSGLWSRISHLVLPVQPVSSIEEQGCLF
# Neurogenic locus notch homolog protein 2 (Homo sapiens), sequence (Q04721 whole entry, looked up, canonical isoform): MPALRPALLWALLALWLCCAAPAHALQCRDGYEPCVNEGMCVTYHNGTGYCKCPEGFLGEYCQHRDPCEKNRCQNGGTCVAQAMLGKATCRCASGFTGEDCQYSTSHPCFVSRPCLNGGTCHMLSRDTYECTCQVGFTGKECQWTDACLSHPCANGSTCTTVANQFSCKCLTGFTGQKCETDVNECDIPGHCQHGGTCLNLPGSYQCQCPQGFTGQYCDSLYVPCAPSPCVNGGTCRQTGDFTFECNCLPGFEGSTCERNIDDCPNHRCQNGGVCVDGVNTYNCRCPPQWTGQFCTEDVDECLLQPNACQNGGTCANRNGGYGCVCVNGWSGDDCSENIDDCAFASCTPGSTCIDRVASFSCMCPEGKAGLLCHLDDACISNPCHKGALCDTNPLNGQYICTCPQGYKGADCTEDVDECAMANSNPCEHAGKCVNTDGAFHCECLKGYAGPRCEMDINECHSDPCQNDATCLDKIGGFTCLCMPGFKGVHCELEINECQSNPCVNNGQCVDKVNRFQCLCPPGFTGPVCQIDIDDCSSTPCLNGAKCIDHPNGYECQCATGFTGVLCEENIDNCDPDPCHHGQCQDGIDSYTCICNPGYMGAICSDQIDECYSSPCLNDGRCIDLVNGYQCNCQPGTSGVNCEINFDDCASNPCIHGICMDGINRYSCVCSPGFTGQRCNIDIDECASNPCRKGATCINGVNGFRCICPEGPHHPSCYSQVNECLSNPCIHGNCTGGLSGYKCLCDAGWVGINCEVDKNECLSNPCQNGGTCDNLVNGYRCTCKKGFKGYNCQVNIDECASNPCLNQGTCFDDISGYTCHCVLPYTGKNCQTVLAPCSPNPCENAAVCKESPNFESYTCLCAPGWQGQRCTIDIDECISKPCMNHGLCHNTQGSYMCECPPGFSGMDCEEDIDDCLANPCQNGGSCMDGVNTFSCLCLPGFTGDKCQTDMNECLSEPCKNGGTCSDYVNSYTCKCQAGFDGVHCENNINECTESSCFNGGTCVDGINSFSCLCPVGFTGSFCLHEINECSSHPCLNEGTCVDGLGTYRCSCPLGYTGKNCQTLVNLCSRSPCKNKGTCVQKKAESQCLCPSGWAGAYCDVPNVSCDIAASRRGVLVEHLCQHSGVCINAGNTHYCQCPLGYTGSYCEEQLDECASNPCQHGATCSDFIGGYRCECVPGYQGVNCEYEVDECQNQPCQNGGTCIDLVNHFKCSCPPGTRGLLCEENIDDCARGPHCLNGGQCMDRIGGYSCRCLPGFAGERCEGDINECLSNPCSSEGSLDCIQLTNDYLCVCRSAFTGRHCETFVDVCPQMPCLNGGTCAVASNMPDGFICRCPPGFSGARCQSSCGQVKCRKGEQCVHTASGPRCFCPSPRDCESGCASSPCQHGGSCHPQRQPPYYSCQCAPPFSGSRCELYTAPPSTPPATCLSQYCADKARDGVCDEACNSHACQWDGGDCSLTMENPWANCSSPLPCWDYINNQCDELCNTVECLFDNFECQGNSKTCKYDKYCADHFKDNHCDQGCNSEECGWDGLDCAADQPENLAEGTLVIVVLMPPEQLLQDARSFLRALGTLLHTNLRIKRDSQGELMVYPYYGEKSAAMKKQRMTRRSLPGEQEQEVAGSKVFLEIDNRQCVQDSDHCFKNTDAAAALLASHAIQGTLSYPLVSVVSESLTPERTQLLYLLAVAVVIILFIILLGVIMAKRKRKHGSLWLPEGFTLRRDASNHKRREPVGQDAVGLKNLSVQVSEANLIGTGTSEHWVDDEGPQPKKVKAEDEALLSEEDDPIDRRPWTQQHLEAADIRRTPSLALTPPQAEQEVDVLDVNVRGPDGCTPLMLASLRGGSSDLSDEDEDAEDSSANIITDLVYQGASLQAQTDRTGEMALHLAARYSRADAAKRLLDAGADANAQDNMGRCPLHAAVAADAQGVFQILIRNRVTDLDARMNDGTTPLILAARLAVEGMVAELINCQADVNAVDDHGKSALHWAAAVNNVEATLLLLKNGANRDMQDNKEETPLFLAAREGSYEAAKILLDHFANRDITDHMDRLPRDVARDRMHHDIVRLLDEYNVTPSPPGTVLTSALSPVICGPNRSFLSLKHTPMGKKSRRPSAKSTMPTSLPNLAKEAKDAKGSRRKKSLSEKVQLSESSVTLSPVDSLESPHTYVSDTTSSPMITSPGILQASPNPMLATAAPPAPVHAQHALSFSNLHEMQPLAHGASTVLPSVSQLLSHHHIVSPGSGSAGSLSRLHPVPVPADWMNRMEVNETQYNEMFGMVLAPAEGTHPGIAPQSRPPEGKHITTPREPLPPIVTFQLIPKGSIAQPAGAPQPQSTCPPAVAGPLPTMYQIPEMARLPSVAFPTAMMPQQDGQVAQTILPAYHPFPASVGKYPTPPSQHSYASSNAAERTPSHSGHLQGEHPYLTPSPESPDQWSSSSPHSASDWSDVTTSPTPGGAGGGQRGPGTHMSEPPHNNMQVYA
Compound,outcome [1],outcome [2],outcome [3],composite z-score [4],composite z-score [5],composite z-score [6],composite z-score [7],composite z-score [8],composite z-score [9],composite z-score [10],z-score [11],composite z-score [12],composite z-score [13],composite z-score [14],z-score [15],z-score [16],z-score [17],composite z-score [18],z-score [19],composite z-score [20]
O=S(=O)(c1ccc(F)cc1)N1C[C@@H]2[C@H](c3ccccc31)[C@@H](CO)N2Cc1ccccc1Cl,inactive,inactive,inactive,–,–,–,–,–,–,–,–,–,–,–,–,–,–,–,–,–
O=C(NO)[C@]1(Cc2ccccc2)N=C(c2ccc(OCCCO)cc2)O[C@@H]1c1ccccc1,–,–,–,0.464,1.2,-0.246,-0.134,-0.66,0.545,-0.921,-1.62 (inactive),0.14,-0.0645,-0.269,-4.96 (inactive),-3.08 (inactive),-1.94 (inactive),-0.231,3.42 (inactive),0.0204
C=CCC(OC(C)=O)[C@@H]1[C@@H](N(Cc2cccc3ccccc23)C(=O)Cc2ccc(OC)cc2)c2cc(OCCCO)ccc2N1C(=O)Cc1ccc(OC)cc1 (stereo partly drawn),–,–,–,0.163,0.045,-0.0396,-0.236,-0.111,-0.0173,-0.832,-0.781 (inactive),-0.0127,-0.113,-0.59,0.395 (inactive),-1.38 (inactive),-0.275 (inactive),0.0872,2.21 (inactive),-0.0691
Cc1ccccc1CN(C)C[C@H]1OCc2cn(nn2)CCCC(=O)N([C@@H](C)CO)C[C@H]1C,inactive,inactive,inactive,–,–,–,–,–,–,–,–,–,–,–,–,–,–,–,–,–
O=C(N1CCCCC1)[C@@]1(Cc2ccccc2)N=C(c2ccc(OCCCO)cc2)O[C@H]1c1ccccc1,–,–,–,0.994,2,0.103,0.235,1.58,1.05,1.02,-3.21 (inactive),1.52,-0.146,1.18,-0.997 (inactive),-2.65 (inactive),4.43 (inactive),2.99,0.668 (inactive),0.429
CC(C)[Si](C#C[Si](C(C)C)(C(C)C)C(C)C)(O[C@H](C)c1cn([C@H](C)c2ccccc2)nn1)C(C)C,–,–,–,-0.248,0.15,-0.0402,0.357,0.814,0.3,0.528,-1.64 (inactive),0.25,-0.132,1.18,-1.22 (inactive),-2.35 (inactive),-1.4 (inactive),1.11,0.723 (inactive),0.0137
CC(C)NC(=O)[C@@H]1c2ccccc2C(=O)N(Cc2cc(F)cc(C(F)(F)F)c2)[C@H]1c1ccc(CO)cc1,–,–,–,1.02,-0.197,-0.141,-1.12,-0.636,0.433,0.844,0.842 (inactive),0.136,-0.149,-0.305,-0.354 (inactive),-0.92 (inactive),-1.17 (inactive),2.48,1.52 (inactive),0.0071
C=C1C=C(Br)C2(OCCCO2)[C@H]2OC12 (stereo partly drawn),–,–,–,-0.199,0.249,-0.128,0.325,-0.175,-0.188,-0.221,1.04 (inactive),0.206,0.0274,-0.83,-0.23 (inactive),-0.54 (inactive),0.405 (inactive),-0.38,0.294 (inactive),-0.116
CN(C[C@H]1N[C@@H](CO)[C@H]1c1ccc(-c2cccc(F)c2)cc1)S(C)(=O)=O,inactive,inactive,–,–,–,–,–,–,–,–,–,–,–,–,–,–,–,–,–,–
COC(=O)[C@@]1(CCC(=O)OC(C)(C)C)COC(c2ccc(OCCCO)cc2)=N1,–,–,–,1.47,-1.53,-0.212,-1.92,-1.89,-0.312,0.256,-0.44 (inactive),-0.311,-0.405,-0.964,-1.42 (inactive),-0.502 (inactive),-0.752 (inactive),-0.771,0.989 (inactive),0.0399
CCCN1CCCC[C@H]1C(=O)Nc1c(C)cccc1C,inactive,inactive,inactive,–,–,–,–,–,–,–,–,–,–,–,–,–,–,–,–,–
[N-]=[N+]=NCc1ccccc1C[C@@]1(C(=O)NCc2ccccc2)N=C(c2ccc(OCCCO)cc2)O[C@@H]1c1ccccc1,–,–,–,1.16,0.997,0.0336,0.422,0.853,0.457,0.856,-3.28 (inactive),0.551,-0.191,0.475,1.06 (inactive),0.393 (inactive),32.7 (active),1.82,2.1 (inactive),0.247
C=CCOC(=O)[C@H]1[C@@H]2C(=O)O[C@@H](c3ccccc3)[C@@H](c3ccccc3)N2[C@@H](c2ccc(OCCOC(=O)[C@H]3C[C@H]4C(=O)N5CCC[C@H]5C(=O)N4[C@H]3c3cccc(OCCO)c3)cc2)[C@]12C(=O)Nc1ccccc12,–,–,–,-0.113,0.984,-0.147,0.363,0.0945,1.06,1.24,0.176 (inactive),0.406,-0.182,1.53,0.766 (inactive),-0.347 (inactive),2.43 (inactive),2.04,1.83 (inactive),0.103
COc1cccc(-c2cn(CC[C@@H]3CC[C@@H](NC(C)=O)[C@H](CO)O3)nn2)c1,inactive,inactive,inactive,–,–,–,–,–,–,–,–,–,–,–,–,–,–,–,–,–
C[C@@H](NC(=O)C[C@@H]1CC[C@H]2[C@@H](COC[C@@H](O)CN2Cc2cc(F)ccc2F)O1)c1ccccc1,inactive,inactive,inactive,–,–,–,–,–,–,–,–,–,–,–,–,–,–,–,–,–
COc1ccc(CCNC(=O)[C@@]2(Sc3ccc(C)cc3)CC(=O)N(Cc3ccccc3)[C@@H]2c2ccc(CO)cc2I)cc1,–,–,–,-1.07,0.461,-0.187,-0.111,-0.0768,0.0114,0.388,-1.58 (inactive),-0.32,-0.616,0.471,0.44 (inactive),-1.66 (inactive),2.72 (inactive),1.87,0.485 (inactive),-0.337
C=CCNC(=O)[C@H]1[C@@H]2C(=O)O[C@@H](c3ccccc3)[C@@H](c3ccccc3)N2[C@@H](c2ccccc2OCCO)[C@]12C(=O)N(C(=O)OCCOC)c1ccc(C#CCCO)cc12,–,–,–,1.61,1.31,0.0603,0.853,0.83,0.79,1.11,-4.05 (inactive),1.24,0.511,1.43,0.827 (inactive),-3.06 (inactive),3.43 (inactive),1.36,1.68 (inactive),0.994
COc1ccc([Si](C)(C)[C@H]2[C@H](CCO)O[C@@]3(C(=O)N(Cc4ccc(N5C(=O)c6cccc7cccc5c67)cc4)c4ccccc43)[C@@H]2C)cc1,–,–,–,0.633,-0.213,-0.0692,-0.397,-0.831,1.1,0.657,-4.45 (inactive),0.025,-0.261,0.126,0.341 (inactive),0.472 (inactive),26 (active),0.589,2.02 (inactive),-0.169
C=CCC(OC(C)=O)[C@@H]1[C@@H](N(Cc2cccc3ccccc23)C(=O)c2cccc3ccccc23)c2cc(OCCCO)ccc2N1C(=O)Cc1ccc(OC)cc1 (stereo partly drawn),–,–,–,-0.0733,-0.136,-0.0569,0.108,0.568,0.123,0.193,-1.64 (inactive),0.03,-0.0994,0.435,-1.17 (inactive),-1.59 (inactive),-0.8 (inactive),1.52,2.09 (inactive),-0.121
CC(C)C(CO)N1C(=O)[C@@H]2[C@H]3C(=O)OCC=C[C@H]3OC23C=CCN(Cc2ccccc2)C(=O)[C@@H]13 (stereo partly drawn),–,–,–,-0.302,-0.438,-0.116,-0.307,-0.834,-0.72,-0.386,-0.699 (inactive),-0.361,-0.0994,-0.462,-0.899 (inactive),-0.742 (inactive),-1.06 (inactive),-1.04,2.08 (inactive),-0.238
Cc1ccc(N2C(=O)c3ccccc3[C@](C)(C(=O)NC3CC3)[C@@H]2c2ccc(CO)cc2)nc1,–,–,–,0.879,-0.241,-0.0948,-0.325,-0.344,-0.474,-0.0515,0.843 (inactive),0.406,-0.0047,-0.349,0.0474 (inactive),-0.981 (inactive),-0.69 (inactive),0.244,0.949 (inactive),0.149
C[N+](C)(C)CCCC[C@@H]1NC(=O)[C@H]2C[C@@H](C(=O)NCCCCCN)[C@@H](c3cccc(OCCO)c3)N2C1=O,–,–,–,0.89,0.419,-0.0164,0.372,0.529,2.07,0.739,-0.309 (inactive),1.69,0.242,0.665,-0.706 (inactive),-2.62 (inactive),-0.207 (inactive),2.7,2.4 (inactive),0.739
C=C(COC)C(=O)CC[C@@H](OC(=O)c1ccccc1-c1ccccc1C(=O)O)c1cccc(OCCO)c1,–,–,–,-0.124,0.098,-0.14,0.457,-0.66,0.691,0.137,0.658 (inactive),-0.0665,-0.0645,0.437,0.586 (inactive),-1.51 (inactive),-0.409 (inactive),0.132,0.826 (inactive),-0.183
COc1c(C)cc(-c2cc3c(c(CCc4ccccc4)n2)[Si](C(C)C)(C(C)C)OC3)cc1C,–,–,–,-0.496,1.49,-0.125,0.358,0.364,-0.355,0.578,-0.14 (inactive),0.287,-0.0346,1.42,-0.819 (inactive),-1.57 (inactive),-0.618 (inactive),0.778,2.29 (inactive),-0.0866
